# In PubChem BioAssay AID504332 (National Center for Advancing Translational Sciences (NCATS), 2011):
# In all, about 350,000 compounds went through this assay and about 31,000 (8.9%) were called active. Not shown: some 15% with an inconclusive outcome. Calls follow the shape of the dose curve; as a rule, active = well fitted inhibition curve with a large enough effect; inconclusive = small, poorly fitted or top-dose-only effect; inactive = no such curve, though single readings can be large or run the other way. The entries come from a sample that favours actives as a whole. Where a call stands in place of a potency, no number is given. Where a structure was tested more than once in an assay, its records may differ in their call.
# Target: Histone-lysine N-methyltransferase EHMT2 (Homo sapiens) (UniProt Q96KQ7)
# Sequence (Q96KQ7 913-1193 limits assumed): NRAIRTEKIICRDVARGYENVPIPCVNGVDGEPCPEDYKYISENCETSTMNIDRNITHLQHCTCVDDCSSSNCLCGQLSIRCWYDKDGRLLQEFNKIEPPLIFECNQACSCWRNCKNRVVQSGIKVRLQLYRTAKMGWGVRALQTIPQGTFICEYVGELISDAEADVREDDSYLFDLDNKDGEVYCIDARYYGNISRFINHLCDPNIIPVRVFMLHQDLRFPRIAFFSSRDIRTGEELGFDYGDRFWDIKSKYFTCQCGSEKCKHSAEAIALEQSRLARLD
# Assay: qHTS Assay for Inhibitors of Histone Lysine Methyltransferase G9a; also: nearly all actives have a fitted effect of over 75% in size
# Settings: G9a H3K9 monomethylation, AlphaScreen, 2 h; series mostly up to 59 µM
# Summary of the method: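 AlphaScreen detection with an anti-monomethyl H3K9 antibody quantified product after a 2 h room-temperature reaction containing 500 nM biotinylated H3K9 peptide, 20 µM SAM and 20 nM enzyme, which had been preincubated 15 min with compound.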
# Potency is read from the fitted curve at half-maximal effect.
SMILES,Potency,"activity, negative = inhibition"
O=C1OC(/C=C/c2ccccc2)=NC/1=C/c1ccco1,inactive,–
CCc1nnc(SCc2c(F)cccc2Cl)c2cc3sccc3n12,inactive,–
O=C(Nc1nnc(S(=O)(=O)N2CCCCCC2)s1)c1cccc(Br)c1,8.91 µM (active),–
COc1ccc(NC(=O)CN(C)C(=O)Cc2coc3cc(C)c(C)cc23)cc1,50.1 µM (active),–
Cc1oc2ncn(CC(C)C)c(=O)c2c1C(=O)N1CCN(c2ccccc2F)CC1,inactive,–
CCc1ccc(S(=O)(=O)Nc2ccc(C)c(NS(C)(=O)=O)c2)cc1,inactive,–
CCC(C)CCN1CCN=C1N(C)C (centres undefined),–,2.04% [at 2.33 µM] (inactive)
O=C1/C(=C/c2coc3ccc(O)cc3c2=O)SC(=S)N1c1ccccc1,–,-31.3% [at 12.7 µM] (inactive)
Cc1cc(Cl)ccc1N1C(=O)CC(SCCC(=O)O)C1=O (centres undefined),10 µM (active),–
Cc1ccc(NC(=S)Nc2ncccc2C)c(C)c1,31.6 µM (active),–
CCOc1ccccc1NC(=O)C1=C(C)Nc2ncnn2C1c1ccc(NC(C)=O)cc1 (centres undefined),inactive,–
O=[N+]([O-])c1ccccc1/C=N/n1c(COc2ccccc2)n[nH]c1=S,1 µM (active),–
CCn1cc(C(=O)Nc2cc(C)ccc2C)c(=O)c2ccc(C)nc21,–,19% [at 102 µM] (inactive)
Cc1ccccc1C1=NC(C(F)(F)F)(C(F)(F)F)c2c(n(-c3ccc(F)cc3)c(=O)[nH]c2=O)N1,inactive,–
Cc1cc(C(=O)Nc2cccc(C(F)(F)F)c2)c2c(C)nn(-c3cccc(F)c3)c2n1,inactive,–
CC(=O)NCCC(=O)Nc1cc(S(=O)(=O)N2CCOCC2)ccc1N1CCOCC1,inactive,–
CCOC(=O)c1cc(=O)c2ccc(OCc3ccccc3)cc2o1,inactive,–
CCOC(=O)c1ccc(NC(=O)Cn2c(=O)cc(C)c3c(C)nn(-c4cccc(F)c4)c32)cc1,inactive,–
O=C(CN1CCN(c2ccccn2)CC1)NC1CCCCC1,inactive,–
CCc1ccc(NC(=O)N2CCc3ccccc3C2)cc1,inactive,–
COc1cccc(NC(C)=[N+](C)CCNS(=O)(=O)c2ccc(Cl)cc2)c1,15.8 µM (active),–
CC(C)n1ncc2c(C(=O)Nc3ccc(CC#N)cc3)cc(C3CC3)nc21,–,10% [at 2.33 µM] (inactive)
CC1(C)Cc2c(sc(NC(=O)C(=O)NCC3CCCO3)c2C(=O)O)CO1 (centres undefined),inactive,–
CC(OC(=O)CNC(=O)c1cccc(F)c1)C(=O)NC1CCCCC1C (centres undefined),–,2.6% [at 102 µM] (inactive)

SMILES,Potency,"activity, negative = inhibition"
CC(C)OCCCn1c(SCC(=O)c2ccccc2)nc2c(sc3ccccc32)c1=O,inactive,–
Cc1cccc(N(C(=O)Cc2cccs2)C(C(=O)NCc2ccco2)c2ccncc2)c1 (centres undefined),inactive,–
O=C(O)CCC(=O)NCc1ccc(C(=O)O)cc1,inactive,–
COc1ccccc1C(=O)NCC(=O)NCCSc1ccc(Br)cc1,inactive,–
Cc1ccc(NC(=O)c2cccc(S(=O)(=O)N3CCCc4ccccc43)c2)nc1,inactive,–
C=C(C)C1CC=C(C)/C(=N\NC(=O)CNc2ccccc2OC)C1 (centres undefined),35.5 µM (active),–
NC(=O)c1ccc(Nc2ccc3nonc3c2[N+](=O)[O-])cc1,56.2 µM (active),–
NC(=O)CSc1nc2c(oc3ccccc32)c(=O)n1Cc1ccccc1,inactive,–
CCCn1nnc2sc3c(c2c1=O)CCC(C)C3 (centres undefined),inactive,–
Cc1ccc(-c2nc(C)sc2CC(=O)O)cc1,inactive,–
COC(=O)C1=C(C)N=C2SC(C)C(=O)N2C1/C=C/c1ccccc1 (centres undefined),inactive,–
O=C1c2ccccc2C(=O)N1c1cccc2ccccc12,inactive,–
COc1ccc(NC(=O)c2ccc3nc(C(C)C)oc3c2)cc1OC,inactive,–
COCCCNCCOCCOc1ccc(Cl)cc1Br,10 µM (active),–
Cc1ccc(C(C)(C)C)c(OCCCCN2CCCC2)c1,8.91 µM (active),–
Fc1ccccc1OCCCCn1cncn1,inactive,–
COc1ccccc1CNC(=O)CCCN1C(=O)NC2(CCCC2)C1=O,inactive,–
CCCn1c(=O)c2[nH]c(-c3ccc(OCC(=O)NCCN)cc3)nc2n(CCC)c1=O,14.1 µM (active),32.3% [at 12.7 µM] (inactive)
O=[N+]([O-])c1ccc(O)c(/C=N/Nc2ccccc2[N+](=O)[O-])c1,20 µM (active),–
CC(C)Oc1ccc(S(=O)(=O)N2CCOCC2)cc1NC(=O)C1CCCC1,inactive,–
CCN(CC)c1ccc2cc(C(N)=O)/c(=N\NC(=O)c3ccncc3)oc2c1,inactive,–
Cc1ccc(C)c(OCCC(=O)Nc2cccc(S(=O)(=O)N3CCCC3)c2)c1,–,6.86% [at 0.501 µM] (inactive)
CC(C)(C)c1ccc(CN2C(=O)c3ccccc3S2(=O)=O)cc1,–,87% [at 102 µM] (inactive)
COCCNC(=O)c1ccc2nc(Cc3ccc(OC)c(OC)c3)oc2c1,–,42.5% [at 102 µM] (inactive)

SMILES,Potency,"activity, negative = inhibition"
COc1cc(Cl)ccc1OCc1cc(C(=O)N(C)CCc2c(C)n[nH]c2C)no1,39.8 µM (active),–
Nc1nonc1-n1nnc(C(=O)N/N=C/c2c[nH]c3ccccc23)c1-c1ccccc1,–,96.6% [at 102 µM] (inactive)
Cc1ccc(NC(=O)Nc2cc(-c3ccccc3)nn2C)cc1Cl,inactive,–
COC(=O)c1ccc(NC(=O)CSc2nnc(C3CC3)n2C)cc1,inactive,–
Cc1ccc2[nH]c(=O)c(-c3nc4c(C)cccn4c3NCc3ccco3)cc2c1,inactive,–
Cc1ccc(C)c(N2CCN(C(=O)Cn3nc(C)c4sc5ccccc5c4c3=O)CC2)c1,12.6 µM (active),–
Cc1ccc(N(Cc2cc(=O)[nH]c3ccccc23)C(=O)CCl)cc1,11.2 µM (active),–
O=C(CP(=O)(c1ccccc1)c1ccccc1)N1CCOCC1,inactive,–
Cc1ccc(C(=O)N/C(=C\c2cn(S(=O)(=O)N(C)C)c3ccccc23)C(=O)N2CCCC2)cc1,–,14.9% [at 102 µM] (inactive)
COc1cccc(NC(=O)C(Sc2nnnn2C)c2ccccc2)c1 (centres undefined),inactive,–
O=C(Nc1ccccc1)Nc1ccccc1C(=O)NCc1ccco1,–,0.665% [at 12.7 µM] (inactive)
COC(=O)Cn1cc(/C=C/[N+](=O)[O-])c2ccccc21,39.8 µM (active),–
CN1C(=O)C2(OCCCO2)c2cc(Cl)ccc21,inactive,–
C/C(N)=C(/C#N)C(=O)COC(=O)C1=NN(c2ccccc2)C(=O)CC1,inactive,–
COc1ccccc1C(CNC(=O)c1cccc(S(=O)(=O)Nc2ccc(F)cc2)c1)N(C)C (centres undefined),–,17.4% [at 12.7 µM] (inactive)
Cc1ccc(S(=O)(=O)N2CCN(C(=O)N3CCOCC3)CC2)c(C)c1,inactive,–
Cn1c(SCC(=O)N2CCOCC2)nnc1-c1ccc2ncccc2c1,inactive,–
FC(F)(F)c1ccc2nnc(-c3c(Cl)cccc3Cl)n2c1,44.7 µM (active),–
Brc1ccc2nc(N3CCCC3)sc2c1,inactive,–
O=C(Nc1ccc(NC(=O)c2ccc3c(c2)OCO3)cc1)c1cccc(Cl)c1,–,0.511% [at 12.7 µM] (inactive)
O=C(O)C1C2C=CC(C2)C1C(=O)NCc1ccccc1 (centres undefined),–,1.59% [at 2.33 µM] (inactive)
O=C(CSc1ccc(-c2ccccc2)nn1)NCC1CCCO1 (centres undefined),44.7 µM (active),–
O=S(=O)(NCCc1nnc2ccc(SCc3ccc(Cl)cc3Cl)nn12)c1ccccc1,inactive,–
O=c1[nH]nc(CSCc2ccccc2Cl)[nH]1,inactive,–

SMILES,Potency,"activity, negative = inhibition"
COc1cccc(-n2c(=O)c3c(C)c(C(=O)N(C)C)sc3n(Cc3cccc(C)c3)c2=O)c1,inactive,–
C=CCn1c(SCC(=O)NC23CC4CC(CC(C4)C2)C3)nc(O)cc1=O,inactive,–
COC(=O)C1=C(O)/C(=C/c2ccc(OCC(=O)Nc3ccccc3)cc2)N=C1C,inactive,–
O=C1CCCC2=C1C(c1cccs1)CC(=O)N2c1ccc(F)cc1 (centres undefined),inactive,–
O=C1/C(=C\Nc2ccccc2)CCN1c1ncccn1,50.1 µM (active),–
CCOC(=O)CNC(=O)c1nn(-c2cccc(OC)c2)c(=O)c2ccccc12,inactive,–
Cc1cc(NS(=O)(=O)c2ccc(NC(=O)C(C)Oc3cccc(C)c3C)cc2)nc(C)n1 (centres undefined),inactive,–
O=C(Nc1cccc(Cl)c1N1CCOCC1)c1cccnc1,inactive,–
COc1ccc(-c2nn(CC(=O)Nc3ccccc3F)c3c2cnc2ccc(F)cc23)cc1,inactive,–
CC1CN(C(=S)Nc2ccc(Br)cc2Cl)CC(C)O1 (centres undefined),inactive,–
COc1cc(OC)c(OC)cc1/C=C/c1nc2cc3ccccc3cc2c(=O)n1-c1ccc(F)c(Cl)c1,inactive,–
CCOc1ccc(CCNC(=O)c2cc3c(=O)n(C)c4ccccc4c3n2C)cc1,inactive,–
Cc1cc(=O)[nH]c(=S)[nH]1,–,-41.8% [at 2.33 µM] (inactive)
COCCNC(=S)N(CCc1c(C)[nH]c2ccc(C)cc12)Cc1cccnc1,70.8 µM (active),–
Cc1cc(=O)[nH]c(SCc2cc(Cl)ccc2OC(F)F)n1,inactive,–
O=C(CCCN1C(=O)/C(=C/c2cccs2)SC1=S)Nc1ccc(O)cc1,inactive,–
CCCc1nn2c(=O)cc(COC(=O)c3ccc(NC(=O)C(C)Oc4ccccc4)cc3)nc2s1 (centres undefined),inactive,–
O=C(COC(=O)/C=C/c1ccc(OC(F)F)cc1)NC1CCCCC1,inactive,–
O=c1c2cc(Br)ccc2nc(-c2cccc(Cl)c2)n1O,inactive,–
O=C(Cn1c(=O)nc(-c2ccccc2)c2cc(Cl)ccc21)NCc1ccc(Cl)cc1,inactive,–
CC(OC(=O)c1ccccc1NCCO)C(=O)Nc1ccnn1C(C)C (centres undefined),–,-12.9% [at 12.7 µM] (inactive)
